Records with an inconclusive call do not appear. Calls of active or inactive are those of the source. Unless noted, calls come from the whole dose curve; as a rule, active = well fitted curve in the direction sought with a large enough effect; inconclusive = small, poorly fitted or top-dose-only effect, or another doubt; inactive = no such curve, though single readings can be large; an effect the other way counts as inactive or inconclusive.

Assay [1] deals with Estrogen receptor (Homo sapiens) (UniProt P03372). Kind of assay: qHTS assay for small molecule antagonists of estrogen receptor alpha signaling (AID 588513; active = well fitted curve in the direction sought with a large enough effect in the signal ratio, with a control signal flat, not every such curve was filed as active; the % refers to the signal ratio; note: % is set by controls: 0 for no effect and ±100 for the full control effect). The method, boiled down:
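Antagonist-mode qHTS in ER-alpha-UAS-bla HEK 293 cells: compound titration, 0.5nM estradiol for 18 h, CCF4 fluorescence, Hill-derived IC50.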

For assay [2] the target is unchanged. Kind of assay: qHTS assay for small molecule agonists of estrogen receptor alpha signaling (AID 588514; calls by dose curve;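 note: 0% = vehicle only and 100% = reference agonist; nearly all actives have a fitted effect of over 70% in size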). The procedure, abridged: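 Reporter-gene assay. […] controls beta-lactamase in HEK 293 GripTite cells; after 18 hrs with compound, CCF4 substrate is added for 2 hrs and fluorescence is read.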
A general note: Quantitative high-throughput screening tests each substance at several concentrations.

Assay [3] deals with Glucocorticoid receptor (Homo sapiens) (UniProt P04150). The assay can be described thus: qHTS assay for small molecule agonists of glucocorticoid receptor signaling (AID 588532; active = well fitted curve in the direction sought with a large enough effect in the signal ratio, with a control signal flat; the % refers to the signal ratio;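 note: 100% = dexamethasone at 0.1 µM and 0% = DMSO only wells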). Conditions: HeLa MMTV-bla, beta-lactamase ratio, agonist, 18 h; stronger effect = higher value; percent of dexamethasone control, DMSO zero. The procedure, abridged:
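MMTV-bla HeLa, beta-lactamase reporter; medium with 1% charcoal/dextran-stripped FBS; cpds up to 92 uM, 18 h, 37 C; CCF4 readout 460/530 nm; Hill fit → EC50, efficacy vs 0.1 uM dexamethasone = 100%.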

For assay [4] the target is unchanged. Kind of assay: qHTS assay for small molecule antagonists of glucocorticoid receptor signaling (AID 588533; active = well fitted inhibition curve with a large enough effect in the signal ratio, with a control signal flat, not every such curve was filed as active; the % refers to the signal ratio;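 note: cells stimulated with 2 nM dexamethasone as agonist; % is set by controls: 0 for no effect and ±100 for the full control effect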). The method, boiled down:
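Antagonist-mode qHTS: compound titrations added to GRE-bla HeLa cells, then dexamethasone 2 nM final; 18 h, 37 C. CCF4 FRET fluorescence normalized to dexamethasone and DMSO; IC50 from Hill fit.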

Assay [5] in a line: qHTS assay for small molecule antagonists of peroxisome proliferator-activated receptor delta signaling (AID 588535; active = well fitted inhibition curve with a large enough effect in the signal ratio, with a control signal flat, not every such curve was filed as active; the % refers to the signal ratio;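 for max response: cells co-treated with a PPAR-delta agonist as stimulator during compound exposure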). The note with it: HEK293T PPARd-UAS-bla, beta-lactamase FRET ratio, 18 h; 460 nm channel. The method, boiled down:
(§1)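 GeneBLAzer PPAR-delta-UAS-bla HEK293T cells in medium with 2% charcoal/dextran FBS were preincubated 5 hrs at 37 C, then given compounds, incubated 18 hrs at 37 C, and read by CCF4 beta-lactamase fluorescence; IC50 from Hill fits.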

Assay [6] addresses Peroxisome proliferator-activated receptor delta (Homo sapiens) (UniProt Q03181). The assay is described as above. The procedure, abridged: as §1
Assay [7] can be described thus: qHTS assay for small molecule agonists of retinoid X receptor alpha signaling (AID 588544; calls by dose curve;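 for activation: 0% = DMSO basal wells and 100% = reference agonist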). Conditions: HEK293T RXRa-UAS-bla, beta-lactamase reporter, 18 h; 530 nm emission.
For assay [8], the target named is Retinoic acid receptor RXR-alpha (Homo sapiens) (UniProt P19793). The assay is described as above.
Assay [9] has as its target Thyroid hormone receptor beta (Homo sapiens) (UniProt P10828). Kind of assay: qHTS assay for small molecule agonists of thyroid hormone receptor beta signaling (AID 588545; calls by dose curve). The method, boiled down: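 HEK 293 TR-UAS-bla; agonist mode; 18 hrs, 37 C; CCF4, ex 405/em 460 and 530 nm; norm. T3 10 nM = 100%, DMSO = 0%; Hill fit → EC50, efficacy.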
Assay [10] is described as follows: qHTS assay for small molecule antagonists of retinoid X receptor alpha signaling (AID 588546; active = well fitted inhibition curve with a large enough effect in the signal ratio, with a control signal flat, not every such curve was filed as active; the % refers to the signal ratio;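 note: cells stimulated with 9-cis-retinoic acid as agonist; % is set by controls: 0 for no effect and ±100 for the full control effect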). The note with it: HEK293T RXRa-UAS-bla, beta-lactamase ratio, antagonist mode; measured here: W530 green channel, cytotoxicity proxy. The procedure, abridged:
(§2)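 Beta-lactamase reporter inhibition, read as CCF4 fluorescence ratio (ex 405, em 460/530 nm) after 2 h at RT. HEK293T UAS-bla cells, 2500/well, were stimulated with 9-cis-RA at 500 or 100 nM final alongside test compound for 18 h at 37 C.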

The target in assay [11] is Retinoic acid receptor RXR-alpha (Homo sapiens) (UniProt P19793). Described as above. The note with it: HEK293T RXRa-UAS-bla, beta-lactamase ratio, antagonist mode. The procedure, abridged: as §2
The nature of assay [12]: qHTS assay for small molecule activators of the nuclear factor-kappa B (NF-kB) signaling pathway (AID 651749; active = well fitted activation curve with a large enough effect in the signal ratio; the % refers to the signal ratio; note: series mostly up to about 77 µM; % of control where 0% means no effect). Conditions: NF-kB-bla ME-180 cells, beta-lactamase FRET ratio, 16 h; activation: stronger effect = higher value. The method, boiled down:
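ME-180 cells stably carrying a beta-lactamase reporter under an NF-kB response element were exposed to compound or DMSO vehicle for 16 hr at 37C, 5% CO2. Pathway activation was read by FRET, since reporter expression disrupts FRET.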

A short description of assay [13]: qHTS assay for environmental chemicals that activate the Aryl hydrocarbon Receptor (AhR) signaling pathway (AID 651777). Note: % of control where 0% means no effect; nearly all actives have a fitted effect of over 15% in size. The note with it: 1A2-DRE human hepatoma cells, luciferase, 24 h; activation: stronger effect = higher value. The procedure, abridged:
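Luminescence (One-Glo, 30 min, room temperature) reports AhR-driven luciferase in stably transfected human hepatoma cells bearing DRE and CYP1A2 promoter. Cells (1,200/well) were treated with compound for 24 hr at 37 C in qHTS format.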

Assay [14] concerns the target Peroxisome proliferator-activated receptor alpha (Homo sapiens) (UniProt Q07869). The assay can be described thus: qHTS assay for small molecule agonists of the peroxisome proliferator-activated receptor alpha (PPARalpha) signaling pathway (AID 651778). Note: % of control where 0% means no effect. Conditions: PathHunter PPARalpha complementation, chemiluminescence, 6 h; max response: stronger effect = higher value. The method, boiled down:
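Cells plated at 2,000/well and held overnight at 37 C, 5% CO2, then compound added by pin tool for 6 hr; after PathHunter detection reagent and 60 min at room temperature, chemiluminescence from enzyme complementation was read.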

Assay [15] in a line: qHTS assay for small molecule agonists of the antioxidant response element (ARE) signaling pathway measured by Nrf2-dependant transcriptional activity (AID 720636; active = well fitted curve in the direction sought with a large enough effect in the repeat runs; an effect the other way counts as inactive or inconclusive; note: % of control where 0% means no effect). The method, boiled down: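 Nrf2-dependent transcription read as ONE-Glo luciferase signal from ARE-luc HepG2 reporter cells after 16 hr compound treatment at 37 C, 5% CO2, in assay medium with 1% dialyzed FBS.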

Assay [16] is described as follows: qHTS assay for small molecule agonists of the antioxidant response element (ARE) signaling pathway measured by Nrf2-dependant transcriptional activity - cell viability counter screen (AID 720653; active = well fitted curve in the direction sought with a large enough effect in the repeat runs; an effect the other way counts as inactive or inconclusive; note: % is set by controls: 0 for no effect and ±100 for the full control effect). Conditions: ARE-bla HepG2 viability, CellTiter-Glo ATP luminescence, 16 h; max response: stronger effect = lower value. The method, boiled down:
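ARE-bla HepG2 cells (2,000/well) rested 5 hrs at 37C/5% CO2, then exposed to compounds in DMSO for 16 hrs. Viability was read in the same wells as intracellular ATP by luminescence, 30 min at room temperature after reagent addition.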

The nature of assay [17]: qHTS assay for cell viability of HEK293 cells (AID 743288). Note: % is set by controls: 0 for no effect and ±100 for the full control effect; nearly all actives have a fitted effect of over 50% in size. Conditions: ATP luminescence (CellTiter-Glo), 18 h; max response: stronger effect = lower value. The method, boiled down: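 Luminescent ATP quantitation served as the viability read-out. Cells (parental HEK293, 2,000/well) received compounds after at least 5 h at 37 C and were exposed for 18 h before a 30 min room-temperature reagent step.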

A short description of assay [18]: qHTS assay for cell viability of the p53RE-bla HCT-116 cell line (AID 743292). Note: % is set by controls: 0 for no effect and ±100 for the full control effect; nearly all actives have a fitted effect of over 55% in size. The procedure, abridged:
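ATP-based luminescent viability (CellTiter-Glo, 30 min RT) after 16 h compound treatment at 37 C of p53RE-bla HCT-116 cells, seeded at 4,000 cells/well and rested 5 h before dosing.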

The target of assay [19] is Nuclear receptor subfamily 1 group I member 2 (Rattus norvegicus) (UniProt Q9R1A7). The assay can be described thus: qHTS assay for small molecule activators of the rat pregnane X receptor (rPXR) signaling pathway (AID 651751; call rule not given here; note: 0% is about no effect). Conditions: rPXR reporter cells, luciferase (One-Glo), 24 h.
The nature of assay [20]: qHTS assay for small molecule activators of the human pregnane X receptor (PXR) signaling pathway (AID 720659; call rule not given here; note: 0% is about no effect).

Chain of Thyroid hormone receptor beta (Homo sapiens) (P10828 whole entry, looked up): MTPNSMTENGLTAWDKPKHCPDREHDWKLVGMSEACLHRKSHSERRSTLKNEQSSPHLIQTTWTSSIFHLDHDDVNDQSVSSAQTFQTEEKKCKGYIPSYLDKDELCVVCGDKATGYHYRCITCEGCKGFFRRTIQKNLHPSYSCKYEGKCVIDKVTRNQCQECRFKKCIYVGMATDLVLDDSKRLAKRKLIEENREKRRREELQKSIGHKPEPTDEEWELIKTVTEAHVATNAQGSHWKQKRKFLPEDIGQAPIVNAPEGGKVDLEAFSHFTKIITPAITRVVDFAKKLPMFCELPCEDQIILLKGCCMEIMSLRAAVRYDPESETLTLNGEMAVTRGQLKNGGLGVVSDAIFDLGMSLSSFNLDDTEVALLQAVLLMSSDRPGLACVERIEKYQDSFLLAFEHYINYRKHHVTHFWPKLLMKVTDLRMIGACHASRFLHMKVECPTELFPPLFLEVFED
Chain of Peroxisome proliferator-activated receptor alpha (Homo sapiens) (Q07869 whole entry, looked up): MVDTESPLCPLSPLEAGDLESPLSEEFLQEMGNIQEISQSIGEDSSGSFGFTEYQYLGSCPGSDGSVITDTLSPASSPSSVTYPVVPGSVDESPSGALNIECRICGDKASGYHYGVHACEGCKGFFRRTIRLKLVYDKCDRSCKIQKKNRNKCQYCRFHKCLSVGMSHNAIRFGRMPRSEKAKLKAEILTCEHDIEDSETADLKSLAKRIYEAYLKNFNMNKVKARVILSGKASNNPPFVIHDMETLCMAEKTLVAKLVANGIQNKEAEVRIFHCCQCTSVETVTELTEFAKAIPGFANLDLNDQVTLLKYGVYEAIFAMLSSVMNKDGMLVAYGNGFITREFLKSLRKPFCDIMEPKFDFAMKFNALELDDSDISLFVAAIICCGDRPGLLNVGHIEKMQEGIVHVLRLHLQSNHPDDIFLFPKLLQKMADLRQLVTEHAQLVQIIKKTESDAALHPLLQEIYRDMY
Chain of Estrogen receptor (Homo sapiens) (P03372 whole entry, looked up): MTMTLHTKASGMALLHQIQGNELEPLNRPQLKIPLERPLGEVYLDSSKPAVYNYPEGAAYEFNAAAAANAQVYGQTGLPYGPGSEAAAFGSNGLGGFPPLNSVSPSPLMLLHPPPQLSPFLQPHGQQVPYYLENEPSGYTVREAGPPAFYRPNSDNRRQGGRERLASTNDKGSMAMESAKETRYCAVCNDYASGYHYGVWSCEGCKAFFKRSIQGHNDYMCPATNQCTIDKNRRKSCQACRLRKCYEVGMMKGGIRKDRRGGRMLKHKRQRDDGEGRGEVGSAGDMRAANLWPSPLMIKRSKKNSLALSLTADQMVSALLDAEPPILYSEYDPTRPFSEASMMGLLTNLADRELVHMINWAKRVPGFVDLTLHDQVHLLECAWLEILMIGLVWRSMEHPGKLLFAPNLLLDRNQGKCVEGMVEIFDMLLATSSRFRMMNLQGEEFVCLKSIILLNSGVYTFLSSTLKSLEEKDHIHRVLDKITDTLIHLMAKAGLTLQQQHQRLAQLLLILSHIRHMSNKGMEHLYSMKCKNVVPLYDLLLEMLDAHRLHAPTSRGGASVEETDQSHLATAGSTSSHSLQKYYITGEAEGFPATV
Chain of Peroxisome proliferator-activated receptor delta (Homo sapiens) (Q03181 whole entry, looked up): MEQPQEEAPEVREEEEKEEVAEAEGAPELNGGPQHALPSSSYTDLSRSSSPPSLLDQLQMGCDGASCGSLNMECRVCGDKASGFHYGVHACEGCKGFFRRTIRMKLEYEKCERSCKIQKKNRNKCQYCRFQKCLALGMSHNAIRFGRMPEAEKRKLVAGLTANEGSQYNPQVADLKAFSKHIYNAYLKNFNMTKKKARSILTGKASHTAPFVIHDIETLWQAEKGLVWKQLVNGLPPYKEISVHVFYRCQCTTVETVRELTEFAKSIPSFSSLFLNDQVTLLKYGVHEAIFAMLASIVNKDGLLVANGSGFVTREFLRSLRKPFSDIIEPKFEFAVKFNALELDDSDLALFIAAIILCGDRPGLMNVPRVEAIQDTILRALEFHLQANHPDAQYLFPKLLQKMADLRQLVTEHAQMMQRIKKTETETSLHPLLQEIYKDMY
Chain of Retinoic acid receptor RXR-alpha (Homo sapiens) (P19793 whole entry, looked up): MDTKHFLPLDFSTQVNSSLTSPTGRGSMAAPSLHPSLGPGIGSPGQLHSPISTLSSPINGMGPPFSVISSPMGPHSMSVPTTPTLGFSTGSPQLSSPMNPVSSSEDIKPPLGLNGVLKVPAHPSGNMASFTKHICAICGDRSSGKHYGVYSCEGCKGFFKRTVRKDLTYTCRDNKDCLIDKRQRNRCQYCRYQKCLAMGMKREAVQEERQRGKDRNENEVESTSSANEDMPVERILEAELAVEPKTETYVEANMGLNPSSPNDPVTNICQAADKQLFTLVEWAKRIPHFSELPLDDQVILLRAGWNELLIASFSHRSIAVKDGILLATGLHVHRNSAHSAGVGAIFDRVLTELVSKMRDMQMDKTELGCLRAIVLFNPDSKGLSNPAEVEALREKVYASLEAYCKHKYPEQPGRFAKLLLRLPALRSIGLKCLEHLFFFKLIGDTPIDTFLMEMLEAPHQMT
Chain of Glucocorticoid receptor (Homo sapiens) (P04150 whole entry, looked up): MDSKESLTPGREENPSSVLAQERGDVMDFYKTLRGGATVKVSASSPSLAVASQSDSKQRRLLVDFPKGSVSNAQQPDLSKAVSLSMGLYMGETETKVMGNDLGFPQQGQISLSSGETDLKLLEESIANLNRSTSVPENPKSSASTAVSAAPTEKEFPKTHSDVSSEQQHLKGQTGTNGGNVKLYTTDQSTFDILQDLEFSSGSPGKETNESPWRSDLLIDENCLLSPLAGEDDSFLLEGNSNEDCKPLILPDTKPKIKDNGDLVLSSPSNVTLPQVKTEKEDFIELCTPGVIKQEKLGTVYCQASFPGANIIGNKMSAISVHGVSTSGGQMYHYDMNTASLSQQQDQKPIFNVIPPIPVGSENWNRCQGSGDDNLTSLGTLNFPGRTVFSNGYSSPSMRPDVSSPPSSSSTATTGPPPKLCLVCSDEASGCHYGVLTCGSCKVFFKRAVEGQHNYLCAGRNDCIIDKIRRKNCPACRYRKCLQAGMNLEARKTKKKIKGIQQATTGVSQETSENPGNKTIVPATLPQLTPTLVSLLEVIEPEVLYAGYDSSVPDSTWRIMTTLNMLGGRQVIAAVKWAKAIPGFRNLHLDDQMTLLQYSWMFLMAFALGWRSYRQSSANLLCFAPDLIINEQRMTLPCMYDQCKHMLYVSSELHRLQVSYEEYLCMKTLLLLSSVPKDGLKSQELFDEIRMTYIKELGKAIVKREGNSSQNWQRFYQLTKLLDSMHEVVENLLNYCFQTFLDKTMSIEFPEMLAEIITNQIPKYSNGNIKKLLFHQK
Chain of Nuclear receptor subfamily 1 group I member 2 (Rattus norvegicus) (Q9R1A7 whole entry, looked up): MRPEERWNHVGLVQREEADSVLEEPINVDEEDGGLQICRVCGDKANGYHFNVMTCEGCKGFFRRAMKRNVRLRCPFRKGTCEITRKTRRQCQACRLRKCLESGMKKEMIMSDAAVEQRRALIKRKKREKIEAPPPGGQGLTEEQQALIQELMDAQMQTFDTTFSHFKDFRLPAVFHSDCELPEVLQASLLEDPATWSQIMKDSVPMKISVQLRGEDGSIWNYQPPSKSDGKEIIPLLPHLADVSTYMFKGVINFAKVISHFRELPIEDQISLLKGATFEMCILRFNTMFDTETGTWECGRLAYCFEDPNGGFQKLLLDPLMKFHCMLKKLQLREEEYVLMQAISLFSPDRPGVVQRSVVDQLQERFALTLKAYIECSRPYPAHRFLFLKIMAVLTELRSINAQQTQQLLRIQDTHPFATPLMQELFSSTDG

As to `CC(C)(C)C(O)/C(=C\c1ccc(Cl)cc1)n1cncn1` (configuration not stated), the Potency result in assay [1], in assay [2], in assay [4], in assay [6], in assay [8] and in [9] was “inactive” throughout. The Potency entry in [15] was “inactive”. Moreover, the activation in assay [3] is 0.903% (inactive); in [12], -1.6% (inactive); in assay [13] it was 3.57% (inactive). Also, the max response was -55.9% in assay [5]; 16.3% in assay [7]; -0.493% in [10]; -24.9% (inactive) in assay [11]; 6.34% (inactive) in assay [14]; -4.78% (inactive) in [16]. The max response in assay [17] is -13.5% (inactive).
For the molecule `CS/C(=N\O)C(=O)N(C)C`, the Potency entry in assay [1], in assay [2], in assay [4], in assay [6], in assay [8] and in assay [15] was “inactive” each time. Further, the Potency result in [18] was “inactive”. For the same molecule, the activation in assay [3] was 1.45% (inactive); in assay [12], -2.88% (inactive); in assay [13] it was -0.34% (inactive). In addition, the max response in assay [5] was 31.5%; in [7] it was 6.39%; in [10], 0.656%; in assay [11], -15.6% (inactive); in [14], -1.04% (inactive); in [16], -5.16% (inactive). The max response in [17] was -6.73% (inactive); in assay [19] it was -0.0731% (inactive). Moreover, the outcome in assay [20] was inactive.
For `C[Si](Cl)(Cl)[Si](C)(Cl)Cl`, the Potency result in assay [1], in assay [2], in assay [4], in assay [6], in assay [8] and in assay [9] was “inactive” each time. Further, the Potency entry in [15] and in assay [18] was “inactive” in each case. Besides, the values for the activation in [3], in assay [12] and in assay [13] were -3.8% (inactive), -1.71% (inactive) and 0.351% (inactive), respectively. In addition, the max response in assay [5] is -5.47%; in assay [7], -10.2%; in assay [10], -10.7%; in assay [11] it was -4.71% (inactive); in assay [14], -2.05% (inactive); in assay [16], -3.61% (inactive). Further, the max response in [19] is 6.3% (inactive). For the same molecule, in [20], the result was inactive.
With `NN(c1ccccc1)c1ccccc1`, the Potency result in assay [1], in assay [2], in assay [6], in assay [8], in [9] and in [15] was “inactive” each time. Besides, in assay [18], the Potency entry is “inactive”. The figures for the activation in assay [3], in assay [12] and in [13] were -3.55% (inactive), -2.86% (inactive) and 3.15% (inactive), respectively. In addition, the max response in assay [5] is 23.6%; in assay [7], -8.85%; in [10], -11.7%; in assay [11], -14.4% (inactive); in assay [14], -1.16% (inactive); in [16], -7.4% (inactive). Moreover, the max response is -10.4% (inactive) in assay [17] and 1.92% (inactive) in assay [19].
With `Nc1cc(Cl)nc(C(=O)O)c1Cl`, the Potency entry in assay [1], in assay [2], in [4], in [6], in assay [9] and in assay [15] was “inactive” in each case. For the same molecule, the Potency entry in assay [18] is “inactive”. Also, the activation in assay [3] was -6.13% (inactive); in assay [12], 0.121% (inactive). Besides, the max response is -21.2% in assay [5]; -11.4% in assay [10]; -3.66% (inactive) in assay [11]; -2.9% (inactive) in assay [14]; -4.32% (inactive) in assay [16]; 1.25% (inactive) in assay [17]. Besides, the max response in [19] is 2.09% (inactive). In addition, the molecule was classed as inactive in assay [20].
Regarding `C=Cc1ccc(P(c2ccccc2)c2ccccc2)cc1`, the Potency entry in assay [1], in assay [2], in [4], in assay [6], in assay [8] and in [9] was “inactive” in each case. Moreover, the Potency result in assay [15] and in [18] was “inactive” in each case. Also, the activation is -2.27% (inactive) in assay [3] and 0.802% (inactive) in [12]. The max response in assay [5] is 16.9%; in [7], -3.97%; in assay [10] it was -0.204%; in assay [14], -0.0796% (inactive); in assay [17], -7.87% (inactive); in [19], 0.774% (inactive). Moreover, the outcome in [20] was inactive.

Values taken from PubChem BioAssay (NCATS).
